DRD3 agonist: qHTS of D3 Dopamine Receptor Agonist: qHTS. 410,000 compounds, 0.58% hits. max activation, %. D3R DiscoveRx beta-arrestin cells, luminescence, 90 min. AID 652048, 2013. D(3) dopamine receptor (Homo sapiens), P35462; in the data active means max activation above about 30%; further: 0% is about no effect
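Cells at 1500/well, incubated overnight, then treated with pinned compounds (dopamine as control) for 90 min at 37 degrees C. DiscoveRx reagent added for 30 - 60 minutes at room temperature; luminescence read.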
HEK293 tox: qHTS of GLP-1 Receptor Inverse Agonists: Cytotox Screen; Potency, µM (series often up to 38.3 µM), inactives show at the highest dose activity change, negative = inhibition, most hits filed as inhibitors; 410,000 compounds, 0.13% hits; HEK293 cAMP-luciferase reporter cells, luminescence, 24 h; AID 624418, 2012;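 further: loss of luciferase light is scored as toxicity; potency means the concentration at half of the fitted maximal effect; on the % scale 0 is the no-effect control and ±100 the full control effect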
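To flag toxic compounds, the library was rerun on cells for 24 hr at 37 deg C and 5% CO2. Viability-linked luminescence was captured 12 min after adding luciferase detection reagent.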
GLP-1R inv ag: qHTS of GLP-1 Receptor Inverse Agonists (Inhibition Mode); Glucagon-like peptide 1 receptor (Homo sapiens), P43220; HEK293 GLP-1R CRE-luciferase, luminescence, 24 h; GLP-1R form is constitutively active; Potency, µM (titrated, usually from 38.3 µM), without a hit: top-dose activity change, negative = inhibition, usual class: inhibitors; 410,000 compounds, 1.6% hits; AID 624417, 2012; further: potency means the concentration at half of the fitted maximal effect; on the % scale 0 is the no-effect control and ±100 the full control effect; nearly all actives have a fitted effect of over 55% in size
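Stable HEK293 clone (constitutively active GLP-1R + cAMP-response luciferase); 200 cells/uL plated, 12 h pre-culture, compound 24 hr, 37 deg C/5% CO2; detection reagent 12 min RT; luminescence.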
ClpP mod: qHTS Assay for Activators of ClpP. AID 651965, 2013. 340,000 compounds, 1.9% hits. Potency, µM (highest dose often 57.5 µM), for the others: at the top dose activity change, negative = active. ATP-dependent Clp protease proteolytic subunit (Bacillus subtilis (strain 168)), P80244. purified B. subtilis ClpP, FRET peptide cleavage, 20 min; active means well fitted falling curve with a large enough effect; inconclusive means small, poorly fitted or top-dose-only effect; inactive means no such curve, though single readings can be large or run the other way; further: potency means the concentration at half of the fitted maximal effect; the source files actives as falling curves though it sought activators and does not explain the sign; nearly all actives have a fitted effect of over 65% in size
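FRET quenching reversal measured ClpP activation: 10 microg/mL B. subtilis ClpP at pH 8 with the FRET-FV decapeptide, read at 430 nm after 320 nm excitation. The 20-min minus 0-min signal was scaled between DMSO/no-enzyme wells and ADEP (5.8 microM final).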
GLP-1R agonist: qHTS of GLP-1 Receptor Agonists | Glucagon-like peptide 1 receptor (Homo sapiens), P43220 | HEK293 GLP-1R CRE-luciferase, luminescence, 4-6 h; cells express a hypersensitive GLP-1R form | Potency, µM (doses to about 45.6 µM), inactives show at the highest dose activation, actives largely listed as activators | 380,000 compounds, 0.007% hits; further: potency means the concentration at half of the fitted maximal effect; % of control where 0% means no effect
D3 antag: qHTS of D3 Dopamine Receptor Antagonist: qHTS; D(3) dopamine receptor (Homo sapiens), P35462; D3R cells, DiscoveRx beta-arrestin luminescence, antagonist mode; hits give low values; max response, negative = inhibition, %; 360,000 compounds, 2.5% hits; in the data active means max response below about -50%; inconclusive means no clear call, values can overlap the other calls; further: on the % scale 0 is the no-effect control and ±100 the full control effect
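Cells expressing the human receptor were seeded at 1500 cells/well, incubated overnight at 37 degrees C in 5% CO2, then exposed to library compounds with dopamine controls for 90 minutes at 37 degrees C before luminescent detection.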
Numbers without * were called inactive; ? = inconclusive; . = no result given; [ ] = remark or other dose. Rows were chosen to be rich in hits. Some 5.7% of all compounds tested hit in one or more screens of this group. Unless noted, the call rests on the fitted dose curve; in most records, active means well fitted curve in the direction sought with a large enough effect; inconclusive means small, poorly fitted or top-dose-only effect, or another doubt; inactive means no such curve, though single readings can be large; an effect the other way counts as inactive or inconclusive.

SMILES	DRD3 agonist	HEK293 tox	GLP-1R inv ag	ClpP mod	GLP-1R agonist	D3 antag
O=C(NC(=S)Nc1ccccc1N1CCOCC1)c1cccc([N+](=O)[O-])c1	-12.6	?	3.55µM*	-0.7%	17.2%	2.0
COc1ccc(Cl)cc1NC(=O)C/C(C)=N/NC(=O)c1ccc(O)cc1	-8.9	1.3%	?	-0.2%	-15.1%	-15.7
CC(=O)Nc1cccc(-c2ccnc3c2CC(C)(C(=O)Nc2cccc(C(F)(F)F)c2)O3)c1 (configuration not stated)	-12.8	-33.6%	11.2µM*	-4.6%	2.4%	-13.1
CCOC(=O)C1Cn2c(nc3c(c2=O)C(C)(C)Cc2ccccc2-3)S1 (configuration not stated)	2.6	-1.0%	?	-17.3%	3.7%	14.5
COc1ccc(-c2nc3cc(NC(=O)CSc4ccc(C)cc4)ccc3o2)cc1	0.8	-11.7%	-15.9%	4.2%	.	.
Cc1ccccc1CS(=O)(=O)CCC(=O)NCCN1CCN(c2cccc(Cl)c2)CC1	-9.8	-3.1%	?	-2.8%	13.8%	-54.0*
CSc1ccccc1C(=O)C1CCCN(Cc2c(C)n(C)n(-c3ccccc3)c2=O)C1 (configuration not stated)	-20.6	-10.9%	?	.	6.1%	0.0
CCOc1ccc(NC(=O)CSc2nnc(C)n2C2CC2)cc1S(=O)(=O)N1CCCC1	-2.6	11.2%	14.4%	25.1µM*	-12.7%	-20.7
Cc1ccc(S(=O)(=O)N2CCC(=O)N(C(COCc3ccc(Cl)cc3)Cc3ccccc3)CC2)cc1 (configuration not stated)	16.7	0.0%	11.2µM*	0.5%	7.9%	13.9
Nc1c(N(Cc2ccco2)C(=O)c2ccccc2F)c(=O)[nH]c(=O)n1Cc1ccccc1	5.8	14.1%	-8.8%	-3.3%	-12.6%	11.1
COc1cccc(/C=N/n2c(N)c(S(=O)(=O)c3cccs3)c3nc4ccccc4nc32)c1	-1.8	13.6%	0.6%	2.82µM*	6.2%	42.4
CCN(C)C1CN(Cc2cn(Cc3cccc(Cl)c3)nn2)S(=O)(=O)C1 (configuration not stated)	1.8	1.0%	8.9%	1.6%	-1.7%	13.1
O=C1CN(C(=O)COC(=O)c2ccc(Cl)cc2)c2ccccc2N1	5.9	7.3%	3.3%	1.1%	-0.7%	5.6
CCOc1ccc(CCNC(=O)CN2C(=O)COc3ccc(S(=O)(=O)N(CC)CC)cc32)cc1	-12.4	2.7%	-25.4%	-17.9%	-1.3%	.
O=C(NCc1cccc(F)c1)c1cccc(NC(=O)c2nsc3ccccc23)c1	5.7	-14.5%	?	113.4%	.	.
COC(=O)C1=CN(c2ccc3c(c2)OCO3)C(N)=C(C#N)C1c1ccccc1 (configuration not stated)	-2.2	-21.1%	?	-1.9%	.	-15.2
O=C(NC(=S)Nc1ccccc1)c1cc(-c2ccccc2)nc2ccccc12	-8.8	13.7%	?	-1.2%	-15.0%	-125.1*
COc1ccccc1N1CCN(C(=O)c2ccc3c(c2)N(Cc2cc(C)ccc2C)C(=O)c2ccccc2S3(=O)=O)CC1	3.9	0.6%	?	0.8%	.	.
Cc1cc(C)nc(SCc2nc3ncccn3c2Br)n1	2.3	-0.1%	86.5%	0.3%	11.5%	-52.2*
COC(=O)C1=NN(C(=O)c2ccc(Cl)cc2)C(O)(c2ccccc2)C1 (configuration not stated)	-25.4	12.5%	15.0%	-1.5%	4.3%	?
CCc1ccc(C(=O)Cn2ncc(Cl)c(Cl)c2=O)cc1	-15.2	?	?	1.0%	-11.8%	-7.9
COc1ccc(OC)c(NC(=O)CCN2CC(C)OC(C)C2)c1 (configuration not stated)	-0.5	-1.0%	13.1%	-1.5%	2.7%	3.2
CCCCNC(=O)c1cc2c(-c3ccc(Cl)cc3)nn(C)c2s1	-3.2	1.7%	-0.8%	4.2%	5.1%	37.4
CCOc1ccccc1CNC(=O)c1ccc2nc(CCc3ccccc3)oc2c1	7.3	-15.6%	?	-0.6%	.	.
Cc1c(C#N)c(N)nc2c3c(sc12)NC(=O)CC3c1ccc(Cl)cc1 (configuration not stated)	2.8	-3.6%	31.0%	15.8µM*	?	2.4
SMILES	DRD3 agonist	HEK293 tox	GLP-1R inv ag	ClpP mod	GLP-1R agonist	D3 antag
CCc1ccccc1NC(=S)NCCSc1ccc(Cl)cc1	-7.1	?	7.08µM*	.	10.8%	-16.0
COc1ccc(NC(=O)C(=O)NNC(=O)c2cccs2)cc1	-8.0	-8.2%	-5.6%	.	4.5%	-20.9
Cc1ccc(C(=O)N2CCN(c3cccc(Cl)c3)CC2)cc1-n1c(C)nc2cccnc21	6.2	-7.2%	0.0%	-0.1%	.	.
Cc1ccccc1CS(=O)(=O)CCC(=O)NCCCN1CCN(c2ccccc2F)CC1	3.1	-20.9%	?	-7.1%	25.7%	-59.6*
Cc1ccc2nc(C)c(C(=O)N/N=C/c3ccc(N4CCOCC4)cc3)cc2c1	30.8*	11.8%	52.4%	0.0%	9.3%	-5.6
COc1ccc(CNC(=O)c2cc3c(=O)n4cccc(C)c4nc3s2)cc1	-13.4	-4.6%	14.4%	-24.0%	.	.
CC(=O)c1cc(CC=C(C)C)c(O)c(CC=C(C)C)c1O	3.0	-13.8%	?	28.2µM*	0.9%	7.5
O=C(Cn1c(-c2cccs2)cc2cc(F)ccc21)N1CCN(c2ccccc2)CC1	8.6	-5.6%	?	15.8µM*	.	.
COc1ccc(CCn2c(=S)[nH]c(=O)c3cccnc32)cc1OC	.	.	.	-2.4%	.	.
O=C(NCCc1c[nH]c2ccccc12)OCCCCOC(=O)NCCc1c[nH]c2ccccc12	60.3*	-28.9%	?	-3.1%	-8.1%	26.5
C=CCn1c(SCC(=O)Nc2ccc3c(c2)OCO3)nnc1-c1cc(Br)ccc1O	-4.5	0.1%	?	-0.8%	-12.1%	-51.1*
OC[C@@H]1O[C@](CO)(O[C@H]2O[C@H](CO)[C@@H](O)[C@H](O)[C@H]2O)[C@H](O)[C@H]1O	.	.	.	.	-4.1%	.
Cn1nc([N+](=O)[O-])nc1Sc1nnc(-c2ccccc2)o1	-1.3	?	5.62µM*	0.0%	-3.1%	-10.3
COc1ccccc1C1=NOC(C)(c2sc(-c3ccc(Cl)cc3)nc2C)C1 (configuration not stated)	18.4	2.6%	-1.1%	?	19.9%	-10.0
Cc1cccc(CCNC(=O)C2CCC(CNS(=O)(=O)c3ccccc3)CC2)c1 (configuration not stated)	-12.6	-1.6%	-0.7%	2.5%	.	.
CCOc1ccc(NC(=O)c2c(NC(=O)c3ccccc3F)sc3c2CCC3)cc1	-21.4	7.3%	-3.3%	-2.0%	.	.
CC(C)CCn1c(Sc2nc3ccccc3o2)nc2c1c(=O)[nH]c(=O)n2C	5.8	5.4%	4.47µM*	1.5%	-0.1%	2.9

Compound activity from PubChem.
